The test system of experiment [1] is Human papillomavirus type 1a protein E7 (residues 44-93). As to the kind of experiment: HPV1a E7 fragment binders on microarrays, primary screen, biochemical, small-molecule microarray, residues 44-93, 635 nm fluorescence (AID 1108).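 Further: E7 fragment applied at 1 µg/mL in TBST for 1 h at 4 C; score combines spot fluorescence with its signal to noise ratio.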 The conditions noted are these: small-molecule microarray binding, fluorescence 635 nm; higher = more signal.
Experiment [2] can be described thus: modulators of HCV replicon luciferase signal, primary screen, HCV replication inhibitor project, Huh7 cells, luciferase reporter (AID 1109).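 Further: huh7 hepatoma cells harbouring a luciferase neomycin HCV replicon reporter; luciferase luminescence as measure of HCV replicon replication; test concentration not given here.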 As to conditions: 48 h, higher = more signal. For orientation: In antiviral work, replicon cells carry a viral genome segment that copies itself.
The target in experiment [3] is Left-right determination factor 2 (Homo sapiens) (UniProt O00292). As to the kind of experiment: LEFTY2 binders on small-molecule microarrays, primary screen, biochemical, small-molecule microarray, 635 nm fluorescence scan (AID 1110). As to conditions: LEFTY2 binding, higher = more signal.
In experiment [4] the target is Calmodulin-1 (Homo sapiens) (UniProt P0DP23). As to the kind of experiment: CALM1 binders on microarrays, EGTA buffer, profiling panel, biochemical, small-molecule microarray, Cy5-labelled CALM1 (AID 1111).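 Further: labelled calmodulin applied in Tris saline Tween buffer holding calcium plus EGTA and DTT.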 As to conditions: Cy5-CALM1 binding fluorescence, higher = more signal.
Experiment [5] shares this target. As to the kind of experiment: calcium-bound CALM1 binders on microarrays, profiling panel, artefact control for SMM control-protein annotation, biochemical, small-molecule microarray, Cy5-labelled CALM1, plus calcium (AID 1112).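 Further: score merges spot fluorescence with signal to noise from triplicate slides.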 As to conditions: Cy5-CALM1 binding fluorescence, higher = more signal.
Experiment [6] can be described thus: small-molecule microarray binders of probe aWnt5a, primary screen, biochemical, biotinylated probe, 635/667 nm fluorescence (AID 1113).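 Further: score merges 667 nm fluorescence intensity with signal-to-noise per printed feature.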 As to conditions: higher = more signal; small-molecule microarray, probe aWnt5a, fluorescence unless noted.
Experiment [7] is described as follows: small-molecule microarray binders of probe aShh, primary screen, biochemical, biotinylated probe, 635/667 nm fluorescence (AID 1114).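 Further: probe is biotin-labelled aShh protein from a stem cell growth factor screen; measures binding of labelled protein to compounds printed on the slide; score merges feature fluorescence at 667 nm with signal-to-noise.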 The conditions noted are these: higher = more signal; small-molecule microarray, probe aShh, fluorescence unless noted.
Experiment [8] can be described thus: small-molecule microarray binders of probe aNog, primary screen, biochemical, biotinylated probe, 635/667 nm fluorescence (AID 1115).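 Further: probe is biotinylated aNog protein used at 0.15 µg/mL for 1 h at 4 C; z-score combines 667 nm fluorescence of each spot with its signal to noise.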 As to conditions: higher = more signal; small-molecule microarray, probe aNog, fluorescence unless noted.
Experiment [9] addresses Torsin-1A-interacting protein 1 (Homo sapiens) (UniProt Q5JTV8). As to the kind of experiment: LAP1 binders from COS7 cell lysate, primary screen, small-molecule microarray, 635/667 nm fluorescence (AID 1116). The conditions noted are these: COS7-hLAP1 lysate binding, 635 nm fluorescence, higher = more signal.
The target of experiment [10] is Alpha-bungarotoxin (Bungarus multicinctus) (UniProt P60615). As to the kind of experiment: alpha-bungarotoxin binders on microarray, profiling panel, artefact control for SMM control protein annotation, biochemical, small-molecule microarray, Alexa647 label, 635/667 nm fluorescence (AID 1117). As to conditions: alpha-BTX-A647 binding fluorescence, higher = more signal.

In experiment [11] the target is Albumin (Bos taurus) (UniProt P02769). As to the kind of experiment: bovine serum albumin binders on microarray, profiling panel, artefact control for SMM control protein annotation, biochemical, small-molecule microarray, Alexa647 label, 635/667 nm fluorescence (AID 1118).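 Further: score merges 667 nm emission intensity and signal-to-noise per printed compound spot.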 As to conditions: BSA-A647 binding, fluorescence 635 nm, higher = more signal.
The nature of experiment [12]: small-molecule microarray binders of probe aXIP, primary screen, biochemical, NeuroSMM set, 635/667 nm fluorescence (AID 1119).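 Further: probe is the protein aXip251-270 applied at 1 µg/mL to compound-printed slides; binding of probe to printed compounds measured as 667 nm fluorescence plus signal to noise.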 The conditions noted are these: higher = more signal, called active from +8 up or from −8 down unless noted.
Experiment [13] can be described thus: small-molecule binders of probe aNOTCH3, primary screen, biochemical, small-molecule microarray, 635/667 nm fluorescence (AID 1120).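 Further: probe is a biotin-tagged antibody raised against NOTCH3 rather than NOTCH3 protein; score merges spot fluorescence near 667 nm with spot signal to noise.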 As to conditions: higher = more signal; small-molecule microarray, probe aNOTCH3, fluorescence unless noted.
The nature of experiment [14]: small-molecule binders of probe aNOTCH2, primary screen, biochemical, small-molecule microarray, 635/667 nm fluorescence (AID 1121).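 Further: score merges feature fluorescence read at 667 nm with its signal to noise.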 The conditions noted are these: higher = more signal; small-molecule microarray, probe aNOTCH2, fluorescence unless noted.
For experiment [15], the target named is Carbonic anhydrase 2 (Homo sapiens) (UniProt P00918). As to the kind of experiment: CAII small-molecule binders, profiling panel, biochemical, small-molecule microarray, Alexa647-labelled CAII (AID 1122). As to conditions: CAII-A647 binding fluorescence, higher = more signal.
Experiment [16] can be described thus: COS7 lysate on small-molecule microarray, probe aHis, 635 nm (AID 1123).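 Further: z-score combines 667nm fluorescence intensity with signal-to-noise per printed compound spot.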 The conditions noted are these: higher = more signal; small-molecule microarray, COS7 cell lysate, probe aHis, fluorescence unless noted.
The nature of experiment [17]: compound binding in COS7 lysate, probe aLAP1, primary screen, cell lysate, small-molecule microarray (AID 1124).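 Further: lysate comes from COS7 cells expressing LAP1 and is applied at 0.3 µg/mL; score merges spot fluorescence near 667 nm with signal-to-noise over triplicate slides.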 As to conditions: higher = more signal; small-molecule microarray, COS7 cell lysate, probe aLAP1, fluorescence unless noted.
Experiment [18] concerns Sam68 (KHDRBS1). As to the kind of experiment: Sam68 small-molecule binders, primary screen, biochemical, small-molecule microarray, 635 nm fluorescence (AID 1125).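 Further: score merges 667 nm channel intensity with signal to noise over triplicate slides.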 The conditions noted are these: small-molecule microarray binding, higher = more signal.
Experiment [19] has as its system Chordin-like protein 2 (CHRDL2). As to the kind of experiment: CHRDL2 small-molecule binders, primary screen, biochemical, small-molecule microarray, 635 nm fluorescence (AID 1126).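 Further: printed compound slides probed with Chrdl2 protein at 4 µg/mL for 1 h at 4 C; score merges 667 nm emission intensity with signal to noise over three replicate slides.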 As to conditions: small-molecule microarray binding, fluorescence 635 nm; higher = more signal.
Experiment [20] deals with Concanavalin-A (Canavalia ensiformis) (UniProt P02866). As to the kind of experiment: ConA small-molecule binders, primary screen, artefact control for SMM control protein annotation, biochemical, small-molecule microarray, Alexa647 label, 635 nm (AID 1127).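 Further: z combines 667 nm emission intensity with signal-to-noise across three replicate slides.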 The conditions noted are these: ConA-A647 binding fluorescence, higher = more signal.

Active and inactive are the calls of the source.

Left-right determination factor 2 (Homo sapiens), sequence (O00292 whole entry, looked up): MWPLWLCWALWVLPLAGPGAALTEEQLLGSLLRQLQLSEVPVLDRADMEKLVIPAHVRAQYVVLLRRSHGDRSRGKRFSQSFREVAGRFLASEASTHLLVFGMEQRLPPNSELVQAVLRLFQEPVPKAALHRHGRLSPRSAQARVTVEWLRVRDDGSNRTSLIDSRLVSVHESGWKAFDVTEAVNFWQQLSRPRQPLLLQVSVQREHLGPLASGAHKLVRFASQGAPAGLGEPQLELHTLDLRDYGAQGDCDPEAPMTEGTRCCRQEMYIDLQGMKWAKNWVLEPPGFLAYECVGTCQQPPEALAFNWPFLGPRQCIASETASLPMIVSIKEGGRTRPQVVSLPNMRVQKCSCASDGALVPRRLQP
Alpha-bungarotoxin (Bungarus multicinctus), sequence (P60615 whole entry, looked up): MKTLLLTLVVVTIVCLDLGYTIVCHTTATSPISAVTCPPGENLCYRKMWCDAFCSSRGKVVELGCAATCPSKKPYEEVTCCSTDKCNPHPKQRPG
Albumin (Bos taurus), sequence (P02769 whole entry, looked up): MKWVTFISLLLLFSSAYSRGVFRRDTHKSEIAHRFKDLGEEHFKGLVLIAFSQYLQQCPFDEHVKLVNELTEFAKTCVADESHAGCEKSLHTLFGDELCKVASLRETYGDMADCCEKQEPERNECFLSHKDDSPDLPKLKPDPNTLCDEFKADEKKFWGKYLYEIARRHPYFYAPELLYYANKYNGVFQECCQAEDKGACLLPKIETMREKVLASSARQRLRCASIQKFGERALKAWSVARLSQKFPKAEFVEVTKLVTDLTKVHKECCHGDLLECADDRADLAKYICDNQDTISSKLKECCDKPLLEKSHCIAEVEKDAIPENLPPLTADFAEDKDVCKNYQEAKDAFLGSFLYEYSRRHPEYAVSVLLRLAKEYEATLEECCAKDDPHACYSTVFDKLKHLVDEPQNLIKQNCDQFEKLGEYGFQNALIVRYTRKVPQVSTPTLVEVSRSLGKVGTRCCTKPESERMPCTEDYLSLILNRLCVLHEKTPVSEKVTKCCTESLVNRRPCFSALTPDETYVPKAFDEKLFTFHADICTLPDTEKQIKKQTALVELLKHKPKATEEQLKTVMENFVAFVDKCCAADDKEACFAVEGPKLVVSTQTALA
Concanavalin-A (Canavalia ensiformis), sequence (P02866 whole entry, looked up): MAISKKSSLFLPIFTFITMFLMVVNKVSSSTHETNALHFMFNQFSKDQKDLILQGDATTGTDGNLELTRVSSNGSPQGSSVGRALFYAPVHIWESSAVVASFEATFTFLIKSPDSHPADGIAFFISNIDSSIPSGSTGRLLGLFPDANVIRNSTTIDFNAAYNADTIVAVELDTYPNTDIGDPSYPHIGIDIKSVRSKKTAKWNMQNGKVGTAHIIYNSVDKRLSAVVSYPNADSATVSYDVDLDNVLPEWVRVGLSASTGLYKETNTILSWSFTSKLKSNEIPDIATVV
Torsin-1A-interacting protein 1 (Homo sapiens), sequence (Q5JTV8 whole entry, looked up): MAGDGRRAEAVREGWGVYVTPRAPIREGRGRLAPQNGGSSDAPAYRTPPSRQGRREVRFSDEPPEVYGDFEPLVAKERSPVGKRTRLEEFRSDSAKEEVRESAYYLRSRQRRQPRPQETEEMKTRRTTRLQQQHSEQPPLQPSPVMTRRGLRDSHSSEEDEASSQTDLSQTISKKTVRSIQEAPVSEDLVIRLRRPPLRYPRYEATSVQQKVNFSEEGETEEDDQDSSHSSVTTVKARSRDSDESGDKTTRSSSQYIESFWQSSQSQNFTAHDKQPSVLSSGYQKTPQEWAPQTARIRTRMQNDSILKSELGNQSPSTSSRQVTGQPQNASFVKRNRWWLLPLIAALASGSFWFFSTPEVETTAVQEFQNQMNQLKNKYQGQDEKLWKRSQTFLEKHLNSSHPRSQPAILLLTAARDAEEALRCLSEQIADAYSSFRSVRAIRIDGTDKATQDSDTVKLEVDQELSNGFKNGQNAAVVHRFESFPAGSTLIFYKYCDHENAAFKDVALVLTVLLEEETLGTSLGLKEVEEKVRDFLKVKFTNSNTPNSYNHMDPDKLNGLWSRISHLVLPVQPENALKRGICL

For the molecule `CCCc1cc2c(n1Cc1ccc(C)cc1)C(C)C1CN(C(=O)c3ccccc3)C(C)(C(=O)OC)C21` (stereo not given), the composite z-score in experiment [1] was 0.294; in [3], -0.472; in experiment [4], 2.63; in [5], 1.31; in [6], 0.417; in experiment [7] it was 0.769. In addition, the composite z-score worked out at 1 in [8]; 2.25 in experiment [9]; 1.9 in [10]; 0.864 in experiment [11]; 0.773 in experiment [13]; 1.03 in [14]. Also, the composite z-score in experiment [15] is 0.803; in experiment [16], 2.02; in experiment [17], 1.45; in experiment [18] it was 0.52; in experiment [19] it was -0.809; in [20], 0.453. In [2], this molecule had a z-score of -1.33. Moreover, in experiment [12], the composite Z-score was 1.3 (inactive).
For the molecule `CCCc1cc2c(n1Cc1ccco1)C(C)C1CN(C(=O)c3ccccc3)C(C)(C(=O)OC)C21` (stereo not given), the composite z-score in experiment [1] turned out to be 0.0223; in experiment [3] it was 0.392; in experiment [4], 1.9; in experiment [5], 0.425; in [6] it was 0.117; in experiment [7], 0.239. Moreover, the composite z-score in [8] was 1.65; in experiment [9], 1.4; in [10], 0.899; in experiment [11], 0.953; in experiment [13] it was 0.247; in [14], 0.374. Besides, the composite z-score in experiment [15] is 0.744; in [16], 0.747; in experiment [17] it was 0.859; in experiment [18], 0.878; in experiment [19], 0.515; in [20], 0.851. Further, the z-score in experiment [2] was -1.28. Moreover, the composite Z-score in experiment [12] is 0.829 (inactive).
For `C[C@@H]1Cc2c(cnc3c2CN(C)CC3)CO1`, the composite z-score in experiment [1] was -1.58; in experiment [3] it was 0.894; in experiment [4], -1.33; in experiment [5] it was -0.882; in [6], -0.0221; in experiment [7], 0.149. For the same molecule, the composite z-score in experiment [8] is -0.0689; in [9] it was -0.217; in experiment [10] it was -0.138; in experiment [11], -0.537; in experiment [13], -0.0902; in experiment [14], -0.111. For the same molecule, the composite z-score in experiment [15] was -0.0903; in experiment [16] it was 0.233; in experiment [17], -0.268; in experiment [18], -0.512; in [19] it was 0.975; in experiment [20], -1.28. In experiment [2], this molecule displayed a z-score of -0.491. Also, the composite Z-score in experiment [12] is 0.266 (inactive).
Consider `O=P(c1ccccc1)(c1ccccc1)N1CC2(CC2)CC(O)(c2ccccc2)C1` (stereo not given), for which the composite z-score in experiment [1] is 1.04; in experiment [3], -1.1; in experiment [4], 1.04; in experiment [5], 1.08; in experiment [6] it was 0.435; in experiment [7] it was -0.0553. For the same molecule, the composite z-score in [8] amounted to 1.6; in experiment [9], 1.58; in experiment [10], 0.41; in [11], 0.498; in experiment [13] it was 0.392; in experiment [14], 0.193. In addition, the composite z-score in experiment [15] is 0.835; in [16], 3.3; in experiment [17] it was 1.19; in experiment [18] it was 0.584; in [19], -0.31; in experiment [20] it was 0.462. Further, the z-score in experiment [2] is -1.06. Also, the composite Z-score in experiment [12] was 0.284 (inactive).
On to `CCOC(=O)[C@H]1CC=C2C(=O)Oc3ccccc3[C@@H]21`, for which the composite z-score is 0.252 in experiment [1]; -0.562 in experiment [3]; -0.229 in experiment [4]; -0.42 in [5]; -0.129 in experiment [6]; -0.366 in experiment [7]. Also, the composite z-score in experiment [8] was 0.356; in experiment [9], -1.28; in [10], -0.0764; in experiment [11] it was 0.445; in experiment [13], -0.126; in experiment [14], -0.162. The composite z-score in [15] is 0.568; in [16] it was 0.468; in experiment [17], 1.3; in [18] it was -0.491; in [19], -0.94; in [20], 0.122. This molecule returned a z-score in experiment [2] of -1.93. For the same molecule, in experiment [12], the composite Z-score was -0.123 (inactive).
For the molecule `OCc1ccc(C2=CC(C3CC3)N(Cc3sc4ccccc4c3Cl)CC2)cc1` (stereo not given), the composite z-score was 0.794 in [1]; 0.401 in experiment [3]; 0.0976 in [4]; -0.481 in experiment [5]; -0.103 in [6]; -0.0146 in [7]. In addition, the composite z-score in [8] was -0.0662; in experiment [9], 0.781; in experiment [10], 1.44; in experiment [11], -0.0477; in experiment [13], -0.0932; in experiment [14], -0.133. For the same molecule, the composite z-score is 0.306 in experiment [15]; 0.88 in experiment [16]; 0.434 in experiment [17]; 1.07 in experiment [18]; 0.529 in experiment [19]; 0.948 in experiment [20]. Further, the z-score in experiment [2] was -1.68. For the same molecule, the composite Z-score in experiment [12] is 0.565 (inactive).
Turning to `C=C(CC1(C(C)NP(=O)(c2ccccc2)c2ccccc2)CC1)c1ccccc1` (stereo not given), the composite z-score in experiment [1] was 1.48; in experiment [3], -0.867; in experiment [4], 0.962; in [5], 0.945; in experiment [6], 0.23; in experiment [7], 0.128. For the same molecule, the composite z-score stood at 0.804 in [8]; 1.32 in [9]; 0.468 in experiment [10]; 0.314 in experiment [11]; 0.143 in experiment [13]; 0.038 in experiment [14]. Further, the composite z-score in experiment [15] was 0.596; in experiment [16], 3.14; in experiment [17], 0.425; in [18], 1.18; in experiment [19], -0.0819; in experiment [20] it was 0.711. Moreover, the z-score in [2] was -1.52. Further, the composite Z-score in experiment [12] was -0.589 (inactive).
Take `COc1cc2c(cc1O)C(C)N(C)CC2` (stereo not given): the composite z-score is -1.75 in experiment [1]; -0.603 in experiment [3]; 1.58 in experiment [4]; 1.24 in [5]; 0.0017 in experiment [6]; -0.0769 in experiment [7]. The composite z-score is -0.343 in [8]; 0.0049 in [9]; -0.613 in experiment [10]; 0.122 in experiment [11]; -0.0967 in experiment [13]; -0.0877 in experiment [14]. Also, the composite z-score in experiment [15] was 0.545; in [16], 0.594; in [17], 0.209; in experiment [18] it was -1.24; in [19], -0.432; in experiment [20], 0.519. This molecule had a z-score in experiment [2] of 0.569. Moreover, in [12], the composite Z-score was 0.104 (inactive).

Source of the values: PubChem BioAssay.
